From PubChem BioAssay AID1159580 (chemical genetic matrix, 2015)
The whole screen tested about 5,500 compounds, of which about 2,000 (36%) were called active. Not shown: some 18% with an inconclusive outcome. No stated cut-off is given here; in the data, active means normalized growth mostly below about 0.91 (no sharp cut-off); inconclusive means no clear call, values can overlap the other calls; inactive means mostly above about 0.92. This is one part of the list.

Experiment: chemical genetic growth profiling, strain panel (AID 1159580);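 further: tested at 20 µM; growth read once vehicle control cultures reached saturation at 30 °C; 1 = growth at the plate median or of vehicle wells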
Conditions: growth OD

Measured: normalized growth

NC(=O)NO
inactive: S. cerevisiae deletion strains, locus YJR066W, strain TOR1, stronger effect = lower value 0.931 | S. cerevisiae deletion strains, locus YKL009W, strain mrt4, stronger effect = lower value 0.998 | S. cerevisiae deletion strains, locus YKL068W, stronger effect = lower value 0.997 | S. cerevisiae deletion strains, locus YKL085W, strain MDH1 (second series), stronger effect = lower value 0.989 | S. cerevisiae deletion strains, locus YKL085W, strain MDH1, stronger effect = lower value 0.989 | S. cerevisiae deletion strains, locus YKL160W, strain elf1, stronger effect = lower value 1.03 | S. cerevisiae deletion strains, locus YKL190W, strain CNB1, stronger effect = lower value 1.01 | S. cerevisiae deletion strains, locus YKR001C, strain vps1, stronger effect = lower value 0.992 | S. cerevisiae deletion strains, locus YKR026C, strain gcn3, stronger effect = lower value 1.02 | S. cerevisiae deletion strains, locus YKR091W, strain srl3, stronger effect = lower value 1.01 | S. cerevisiae deletion strains, locus YLL001W, strain dnm1, stronger effect = lower value 1.01 | S. cerevisiae deletion strains, locus YLL026W, stronger effect = lower value 1.02 | S. cerevisiae deletion strains, locus YLL041C, strain sdh2, stronger effect = lower value 1.02 | S. cerevisiae deletion strains, locus YLR027C, strain aat2, stronger effect = lower value 1.03 | S. cerevisiae deletion strains, locus YLR039C, strain RIC1, stronger effect = lower value 1 | S. cerevisiae deletion strains, locus YLR058C, strain SHM2, stronger effect = lower value 1.01 | S. cerevisiae deletion strains, locus YLR102C, strain apc9, stronger effect = lower value 1 | S. cerevisiae deletion strains, locus YLR113W, strain HOG1, stronger effect = lower value 0.951 | S. cerevisiae deletion strains, locus YLR221C, strain rsa3, stronger effect = lower value 1.01 | S. cerevisiae deletion strains, locus YLR258W, strain gsy2, stronger effect = lower value 1.02 | S. cerevisiae deletion strains, locus YLR262C, strain YPT6 (second series), stronger effect = lower value 1 | S. cerevisiae deletion strains, locus YLR262C, strain YPT6, stronger effect = lower value 0.993 | S. cerevisiae deletion strains, locus YLR268W, strain sec22, stronger effect = lower value 0.998 | S. cerevisiae deletion strains, locus YLR320W, strain mms22, stronger effect = lower value 1.02 | S. cerevisiae deletion strains, locus YLR330W, strain CHS5, stronger effect = lower value 1.01 | S. cerevisiae deletion strains, locus YLR342W, strain FKS1 (second series), stronger effect = lower value 1 | S. cerevisiae deletion strains, locus YLR342W, strain FKS1, stronger effect = lower value 1.02 | S. cerevisiae deletion strains, locus YLR357W, strain rsc2, stronger effect = lower value 0.994 | S. cerevisiae deletion strains, locus YLR370C, strain arc18, stronger effect = lower value 1.03 | S. cerevisiae deletion strains, locus YLR371W, strain rom2, stronger effect = lower value 0.997 | S. cerevisiae deletion strains, locus YLR384C, strain iki3, stronger effect = lower value 1.02 | S. cerevisiae deletion strains, locus YLR418C, strain cdc73, stronger effect = lower value 0.97 | S. cerevisiae deletion strains, locus YML016C, strain PPZ1, stronger effect = lower value 1 | S. cerevisiae deletion strains, locus YML032C, strain rad52, stronger effect = lower value 0.984 | S. cerevisiae deletion strains, locus YML120C, strain ndi1, stronger effect = lower value 0.997 | S. cerevisiae deletion strains, locus YML124C, strain tub3, stronger effect = lower value 0.993 | S. cerevisiae deletion strains, locus YMR058W, strain fet3, stronger effect = lower value 1.06 | S. cerevisiae deletion strains, locus YMR078C, strain ctf18, stronger effect = lower value 0.999 | S. cerevisiae deletion strains, locus YMR125W, strain sto1, stronger effect = lower value 1.02 | S. cerevisiae deletion strains, locus YMR129W, stronger effect = lower value 1.02 | S. cerevisiae deletion strains, locus YMR205C, strain PFK2, stronger effect = lower value 1.03 | S. cerevisiae deletion strains, locus YMR223W, strain ubp8, stronger effect = lower value 0.994 | S. cerevisiae deletion strains, locus YMR231W, strain pep5, stronger effect = lower value 1.03 | S. cerevisiae deletion strains, locus YMR263W, strain SAP30, stronger effect = lower value 1.01 | S. cerevisiae deletion strains, locus YMR307W, strain GAS1, stronger effect = lower value 1.03 | S. cerevisiae deletion strains, locus YNL067W, strain RPL9B, stronger effect = lower value 1 | S. cerevisiae deletion strains, locus YNL071W, strain lat1, stronger effect = lower value 1.02 | S. cerevisiae deletion strains, locus YNL128W, strain TEP1, stronger effect = lower value 1.02 | S. cerevisiae deletion strains, locus YNL153C, strain GIM3, stronger effect = lower value 0.994 | S. cerevisiae deletion strains, locus YNL183C, strain NPR1, stronger effect = lower value 0.945 | S. cerevisiae deletion strains, locus YNL209W, strain ssb2, stronger effect = lower value 1.02 | S. cerevisiae deletion strains, locus YNL224C, strain SQS1, stronger effect = lower value 0.99 | S. cerevisiae deletion strains, locus YNL233W, strain BNI4, stronger effect = lower value 1.01 | S. cerevisiae deletion strains, locus YNL248C, strain rpa49, stronger effect = lower value 1.03 | S. cerevisiae deletion strains, locus YNL250W, strain rad50, stronger effect = lower value 0.996 | S. cerevisiae deletion strains, locus YNL271C, strain bni1, stronger effect = lower value 0.999 | S. cerevisiae deletion strains, locus YNL298W, strain CLA4, stronger effect = lower value 0.997 | S. cerevisiae deletion strains, locus YNL307C, strain MCK1, stronger effect = lower value 1 | S. cerevisiae deletion strains, locus YNL322C, strain KRE1 (second series), stronger effect = lower value 1.03 | S. cerevisiae deletion strains, locus YNR049C, strain mso1, stronger effect = lower value 1.01 | S. cerevisiae deletion strains, locus YNR052C, strain pop2, stronger effect = lower value 1.01 | S. cerevisiae deletion strains, locus YOL006C, strain TOP1, stronger effect = lower value 0.967 | S. cerevisiae deletion strains, locus YOL012C, strain htz1 0.591 | S. cerevisiae deletion strains, locus YOL147C, strain pex11, stronger effect = lower value 1 | S. cerevisiae deletion strains, locus YOR001W, strain rrp6, stronger effect = lower value 1.01 | S. cerevisiae deletion strains, locus YOR061W, strain CKA2, stronger effect = lower value 1.01 | S. cerevisiae deletion strains, locus YOR069W, strain VPS5, stronger effect = lower value 1.01 | S. cerevisiae deletion strains, locus YOR070C, strain gyp1, stronger effect = lower value 1.02 | S. cerevisiae deletion strains, locus YOR080W, strain dia2, stronger effect = lower value 1.03 | S. cerevisiae deletion strains, locus YOR083W, strain WHI5 (second series), stronger effect = lower value 0.997 | S. cerevisiae deletion strains, locus YOR083W, strain WHI5, stronger effect = lower value 0.993 | S. cerevisiae deletion strains, locus YOR106W, strain vam3, stronger effect = lower value 1.02 | S. cerevisiae deletion strains, locus YOR136W, strain idh2, stronger effect = lower value 0.991 | S. cerevisiae deletion strains, locus YOR144C, strain elg1, stronger effect = lower value 0.998 | S. cerevisiae deletion strains, locus YOR184W, strain ser1, stronger effect = lower value 0.993 | S. cerevisiae deletion strains, locus YOR231W, strain MKK1, stronger effect = lower value 0.967 | S. cerevisiae deletion strains, locus YOR265W, strain rbl2, stronger effect = lower value 1.02 | S. cerevisiae deletion strains, locus YOR270C, strain vph1, stronger effect = lower value 1.05 | S. cerevisiae deletion strains, locus YOR290C, strain snf2, stronger effect = lower value 1.02 | S. cerevisiae deletion strains, locus YOR316C, strain cot1, stronger effect = lower value 1.01 | S. cerevisiae deletion strains, locus YPL051W, strain arl3, stronger effect = lower value 1.03 | S. cerevisiae deletion strains, locus YPL078C, strain atp4, stronger effect = lower value 1.03 | S. cerevisiae deletion strains, locus YPL106C, strain sse1, stronger effect = lower value 0.984 | S. cerevisiae deletion strains, locus YPL240C, strain hsp82, stronger effect = lower value 1.01 | S. cerevisiae deletion strains, locus YPL241C, strain CIN2, stronger effect = lower value 1.01 | S. cerevisiae deletion strains, locus YPL256C, strain CLN2, stronger effect = lower value 0.954 | S. cerevisiae deletion strains, locus YPR119W, strain clb2, stronger effect = lower value 0.993 | S. cerevisiae deletion strains, locus YPR141C, strain kar3, stronger effect = lower value 0.99 | S. cerevisiae deletion strains, locus YPR163C, strain tif3, stronger effect = lower value 1 | S. cerevisiae deletion strains, locus YPR167C, strain met16, stronger effect = lower value 0.996 | S. cerevisiae deletion strains, strain wtn01, stronger effect = lower value 0.995 | S. cerevisiae strains, strain wild type, stronger effect = lower value 1
